# LmPK inh = LmPK (Leishmania mexicana) enzyme inhibition | purified LmPK, Kinase-Glo ATP luminescence, 1 h | Potency, µM (titrated, usually from 57.5 µM), without a hit: at the top dose activity change, negative = inhibition, actives largely listed as inhibitors | actives 0.37% (n = 290,000) | AID 1721
#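 Purified LmPK (0.1 nM) converted ADP (0.1 mM) to ATP with PEP (0.5 mM) in imidazole buffer pH 7.2 with KCl and MgCl2, 1 h at room temperature. ATP was read by Kinase-Glo luminescence; data normalized to uninhibited and no-enzyme controls.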
# Tb PYK inh = T. brucei pyruvate kinase inhibition; TbPYK enzyme, Kinase-Glo Plus ATP luminescence, 45 min; Potency, µM (series often up to 76.8 µM), for the others: top-dose activity, negative = inhibition, usual class: inhibitors; actives 0.12% (n = 410,000); further: nearly all actives have a fitted effect of over 50% in size
#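 In this concentration-response screen, enzyme-free wells defined baseline while DMSO plates tracked drift. Each reaction combined TbPYK, substrate, compound and 130 uM ADP for 45 min at room temperature. Kinase-Glo Plus luminescence gave the signal.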
# RE007 growth inh = less growth of the S. pombe RE007 Vpr strain. S. pombe RE007 Vpr strain, BacTiter-Glo ATP luminescence, 24 h. Potency, µM (highest dose often 92.2 µM), inactives show at the top dose activity change, negative = less growth, most hits filed as inhibitors. actives 0.21% (n = 360,000). AID 651644; active means well fitted falling curve with a large enough effect; inconclusive means small, poorly fitted or top-dose-only effect; inactive means no such curve, though single readings can be large or run the other way; further: nearly all actives have a fitted effect of over 50% in size
#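 Fission yeast strain RE007, carrying one chromosomally integrated HIV-1 vpr copy, was seeded at OD 0.01 in PMG+AL medium with 23 nL pinned compound. After 24 h at 30 °C and 99% humidity, viability was read by BacTiter-Glo luminescence.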
# Giardia FBPA inh = Giardia lamblia aldolase inhibition; AID 2451; A8B2U2; Potency, µM (top dose mostly 59.6 µM), for inactives: at the highest dose activity, negative = inhibition, hits mostly inhibitors; purified Giardia FBPA; actives 0.71% (n = 290,000); further: nearly all actives have a fitted effect of over 55% in size
# Target sequence (A8B2U2 whole entry, looked up): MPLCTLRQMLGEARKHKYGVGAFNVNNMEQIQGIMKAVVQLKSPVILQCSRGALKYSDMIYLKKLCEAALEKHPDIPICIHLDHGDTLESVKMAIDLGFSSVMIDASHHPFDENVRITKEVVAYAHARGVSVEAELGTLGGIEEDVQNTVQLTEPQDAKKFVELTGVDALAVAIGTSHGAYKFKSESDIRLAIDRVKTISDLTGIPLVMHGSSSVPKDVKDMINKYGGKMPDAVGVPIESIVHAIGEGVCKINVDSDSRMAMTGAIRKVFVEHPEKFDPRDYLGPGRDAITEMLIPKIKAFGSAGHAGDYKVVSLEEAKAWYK
#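 Giardia FBPA (40 nM reagent) was preincubated 10 min at RT with compound (up to 57.5 uM final), then substrate plus GAPDH/TPI/NAD/arsenate coupling system with diaphorase/resazurin was added; resorufin fluorescence (525/598 nm) was read after 20 min.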
# Sm TGR block = S. mansoni TGR enzyme inhibition; Q962Y6; purified TGR, DTNB reduction, TNB absorbance 405 nm; Potency, µM (titrated, usually from 114 µM), without a hit: at the highest dose activity change, negative = inhibition, usual class: inhibitors; actives 3% (n = 360,000); AID 485364; further: nearly all actives have a fitted effect of over 60% in size
#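 TGR 20 nM + NADPH 100 uM (dispensed conc.), cpd preinc 15 min RT; start with NADPH (500 uM addition) then DTNB (15 mM addition). Kinetic TNB absorbance, 405 nm filter. Four-parameter Hill fit across titration.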
# Active calls of the source: *; u = inconclusive; x = no result given; [ ] = remark or other dose. In the library only some 3.3% were active in any assay of this set; here they are far more common. Unless noted, the call rests on the fitted dose curve; in most records, active means well fitted curve in the direction sought with a large enough effect; inconclusive means small, poorly fitted or top-dose-only effect, or another doubt; inactive means no such curve, though single readings can be large; an effect the other way counts as inactive or inconclusive. On the % scale 0 is the no-effect control and ±100 the full control effect; potency means the concentration at half of the fitted maximal effect.
SMILES,LmPK inh,Tb PYK inh,RE007 growth inh,Giardia FBPA inh,Sm TGR block
C=CCNC(=O)/C(C#N)=C\c1cc(Cl)c(O)c(OCC)c1,-1%,2%,-12%,u,40µM*
O=C(c1ccc(Br)o1)N1CCc2ccccc21,14µM*,x,x,1%,6%
COc1ccccc1CNC(=O)Cc1ccc(Br)cc1,5%,-6%,18%,1%,16%
COc1cccc(N2CCN(C(=O)C(CCSC)NS(=O)(=O)c3ccc4c(c3)oc(=O)n4C)CC2)c1 (configuration not stated),x,6%,x,x,5%
COc1ccc2c(c1)OC1=C(C(=O)CCC1)C2C1=C(O)CCCC1=O (configuration not stated),0%,-16%,-8%,-2%,18µM*
COc1ccc(NC(=O)CN(C)C(=O)c2cccc(S(=O)(=O)N3CCN(C)CC3)c2)cc1,x,1%,-14%,x,89µM*
Cc1nc(S(=O)(=O)c2cccc(Cl)c2)nc2c1CCC2,0%,-2%,-5%,7%,u
O=S(=O)(/N=C(\Sc1ccc(Cl)cc1)c1ccccc1)c1ccccc1,-2%,-1%,17%,-1%,25µM*
Cn1cc(C[C@H](C(=O)O)N2C(=O)c3ccc(C(=O)O)cc3C2=O)c2ccccc21,x,x,x,1%,u
NC(=O)N/N=C/c1ccc(Oc2ccc(F)cc2)cc1,x,x,x,3%,x
C=CCn1c(O)c(N=Nc2ccccc2O)c2ccccc21,x,-15%,u,x,-32%
Cn1nc(-c2ccccn2)nc2c(=O)n(C)c(=O)nc1-2,0%,0%,-7%,u,u
O=C(CCN1C(=O)c2ccccc2C1=O)NC(=S)Nc1cccc(Cl)c1,4%,2%,4%,-3%,-16%
O=C(/C=C/c1ccc(O)c(O)c1)c1ccccc1O,u,-23%,u,-27%,u
NNC(=O)C(=O)/C=C1\NC2(CCCC2)Cc2ccccc21,-4%,-13%,-5%,1%,-6%
COc1ccc(-c2nnc(SCC(=O)NCc3ccco3)o2)cc1,3%,0%,-6%,0%,u
O=C(CSc1ccc(-c2ccco2)nn1)Nc1ccc(F)cc1,-3%,-17%,4%,x,u
CCOC(=O)c1c(C)oc2c1c(C=NCCO)c(O)c1ccccc12,-6%,-5%,14%,2µM*,40µM*
Cc1ccc(-c2ccc(CCC(=O)O)n2C(C)C)cc1,0%,-2%,2%,7%,25µM*
COc1cccc(-n2cc3c(=O)n(C)c(=O)n(C)c3c2)c1,3%,-14%,-4%,-17%,45µM*
CCn1c(SCC(=O)N/N=C/C(C)=C/c2ccco2)nnc1-c1ccccc1,-2%,-5%,4%,u,u
CCC(=O)N(CCC(c1ccco1)C(C)C)Cc1ccccc1 (configuration not stated),9%,-5%,-21%,12%,0%
Cc1ccc(NC(=O)CCCC2CCCCC2)c(O)c1,-1%,4%,-10%,x,5%
Cc1ccc2cc(COC(=O)c3ccco3)c(=O)[nH]c2c1,8%,-4%,-11%,2%,45µM*
Cn1c(SCC(=O)N/N=C/C=C/c2ccco2)nc2ccccc21,-2%,-16%,-24%,8%,22µM*
SMILES,LmPK inh,Tb PYK inh,RE007 growth inh,Giardia FBPA inh,Sm TGR block
O=[N+]([O-])c1ccccc1/C=N\Nc1nccs1,0%,-3%,9%,-3%,11%
Cc1cc(C)nc(SCc2ccc(C(=O)N/N=C/c3ccc(C(=O)O)cc3)cc2)n1,-2%,1%,9%,-8%,8%
Cc1ccc(S(=O)(=O)c2nc(-c3ccccc3)oc2SCC(=O)NCC2CCCO2)cc1 (configuration not stated),0%,8%,-3%,5%,-12%
CCC(=O)c1cn(CC(=O)Nc2ccc(C)cc2)c2ccccc12,6%,1%,3%,8%,100µM*
OC(C#CCN1CCOCC1)(c1ccccc1)C1CC1 (configuration not stated),0%,-1%,-6%,0%,50µM*
O=C(O)CN(c1ccccn1)S(=O)(=O)c1ccc(Cl)cc1,-1%,-12%,4%,1%,-22%
O=C(Cn1ncc2c3ccccc3n(Cc3ccc(F)cc3)c2c1=O)NC1CCCCCC1,x,1%,x,x,9%
O=C(CSc1nc(=O)n(Cc2ccco2)c2c1CCC2)NCc1ccc(Cl)cc1,x,-5%,x,x,-31%
Cc1cccc(C)c1NC(=O)c1ccc([N+](=O)[O-])s1,-2%,-24%,-7%,9%,-9%
O=C(O)Cc1ccc(O)c(O)c1,18%,-22%,-1%[18.4 µM],-4%,0.89µM*
O=c1cc(CO)oc(C(Nc2ccccn2)c2ccsc2)c1O (configuration not stated),7%,x,x,u,11µM*
COc1ccc(NC(=O)CCNS(=O)(=O)c2ccc(Cl)c([N+](=O)[O-])c2)cc1S(N)(=O)=O,8%,-1%,9%,3%,35µM*
O=C(Nc1nc2c(s1)CCCC2)c1ccc(Br)o1,u,-4%,-13%,-11%,1%
C=CCN(CC=C)Cc1c(O)ccc2c(=O)c(-c3ccccc3)coc12,-1%,-16%,1%,6%,13µM*
CCOc1ccccc1NC(=O)C1CCCN1S(=O)(=O)c1ccccc1C(F)(F)F (configuration not stated),x,-2%,-7%,x,-3%
COc1ccc(-c2noc(CN(C)Cc3ccc(C)o3)n2)cc1,0%,3%,-7%,-4%,35µM*
Cc1ccc(S(=O)(=O)N2CCCCC2C(=O)NCc2ccco2)cc1 (configuration not stated),0%,-3%,8%,-1%,20µM*
COc1ccc(S(=O)(=O)Nc2c(C(=O)O)[nH]c3ccc(OC)cc23)cc1,-1%,-34%,-2%,0%,-2%
Cc1ccc(S(=O)(=O)ON2C(=O)c3ccccc3C2=O)c(C)c1,u,-20%,2%,-9%,1.4µM*
CCOC(=O)C1(C(=O)OCC)COC(=O)C2(CC)OC21 (configuration not stated),x,-5%,-5%,x,x
CCN1CCOC(=O)C1CC(=O)Nc1ccc(C)c(Cl)c1 (configuration not stated),x,4%,x,x,11µM*
COc1ccc(CNC(=O)c2noc(C(C)C)c2[N+](=O)[O-])cc1,-3%,-6%,1%,9%,-13%
O=C(NC(=S)Nc1ccc(F)cc1)c1ccc2c(c1)OCCO2,-2%,-3%,-9%,-6%,11µM*
Cc1ccc(NC(=O)c2ccccc2)s1,u,-5%,-5%,-13%,6%
O=C(NCCc1ccc(Cl)cc1)C(=O)NCC(c1cccs1)S(=O)(=O)c1cccs1 (configuration not stated),x,-7%,x,x,25µM*

# Screening results from PubChem BioAssay.
